Pol kappa inh-1 – qHTS for Inhibitors of Polymerase Kappa; 400,000 tested, 0.53% active; purified Pol kappa, fluorescent DNA synthesis assay, 10 min; DNA polymerase kappa (Homo sapiens), Q9UBT6; Potency, µM (series often up to 107 µM), without a hit: at the highest dose activity, negative = inhibition, actives largely listed as inhibitors; note: potency is the fitted concentration of half-maximal effect; % is set by controls: 0 for no effect and ±100 for the full control effect
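Enzyme at 10 nM met test compounds for 15 min at room temperature. Substrate addition (50 nM final) began the reaction, which was monitored by fluorescence at 0 and 10 min.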
Pol iota inh – qHTS for Inhibitors of Polymerase Iota; DNA polymerase iota (Homo sapiens), Q9UNA4; Pol iota fluorescent replication assay, 10 min; Potency, µM (top dose mostly 115 µM), inactives show top-dose activity, negative = inhibition, actives largely listed as inhibitors; 390,000 tested, 1% active; note: potency is the fitted concentration of half-maximal effect
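Pol iota at 10 nM preincubated 15 min with compounds at room temperature; reaction started with fluorescent substrate, 50 nM final. Fluorescence read kinetically at 0 and 10 min; buffer-only wells as negative control.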
POLB inh – qHTS Assay for Inhibitors of DNA Polymerase Beta; P06746; Pol beta primer extension/strand displacement, fluorescence kinetic; Potency, µM (top dose mostly 114 µM), without a hit: at the highest dose activity change, negative = inhibition, actives largely listed as inhibitors; 340,000 tested, 1.3% active; AID 485314, 2010; note: potency is the fitted concentration of half-maximal effect; % is set by controls: 0 for no effect and ±100 for the full control effect
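Preincubation: enzyme (10 nM) with compound, 15 min, RT. Reaction: substrate added to 50 nM final. Reads: 0 and 10 min. Analysis: normalized, Hill fit.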
WRN helicase inh – qHTS for Inhibitors of WRN Helicase; WRN helicase unwinding, fluorescent forked duplex, kinetic; Potency, µM (series often up to 114 µM), inactives show at the highest dose activity change, negative = inhibition, actives largely listed as inhibitors; 360,000 tested, 0.46% active; note: potency is the fitted concentration of half-maximal effect; % is set by controls: 0 for no effect and ±100 for the full control effect; nearly all actives have a fitted effect of over 55% in size
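WRN at 20 nM final preincubated with compound 15 min at room temperature; reaction started with 100 nM fluorophore/quencher forked duplex oligonucleotide and 2 mM ATP final. Unwinding followed kinetically by red fluorescence (ex 525, em 598 nm).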
Pol eta inh-1 – qHTS for Inhibitors of Polymerase Eta; Potency, µM (highest dose often 114 µM), inactives show at the highest dose activity change, negative = inhibition, most hits filed as inhibitors; AID 588591, 2011; DNA polymerase eta (Homo sapiens), Q9Y253; 390,000 tested, 1.2% active; recombinant Pol eta, fluorescent DNA replication assay; note: potency is the fitted concentration of half-maximal effect; % is set by controls: 0 for no effect and ±100 for the full control effect
Target sequence (Q9Y253 whole entry, looked up): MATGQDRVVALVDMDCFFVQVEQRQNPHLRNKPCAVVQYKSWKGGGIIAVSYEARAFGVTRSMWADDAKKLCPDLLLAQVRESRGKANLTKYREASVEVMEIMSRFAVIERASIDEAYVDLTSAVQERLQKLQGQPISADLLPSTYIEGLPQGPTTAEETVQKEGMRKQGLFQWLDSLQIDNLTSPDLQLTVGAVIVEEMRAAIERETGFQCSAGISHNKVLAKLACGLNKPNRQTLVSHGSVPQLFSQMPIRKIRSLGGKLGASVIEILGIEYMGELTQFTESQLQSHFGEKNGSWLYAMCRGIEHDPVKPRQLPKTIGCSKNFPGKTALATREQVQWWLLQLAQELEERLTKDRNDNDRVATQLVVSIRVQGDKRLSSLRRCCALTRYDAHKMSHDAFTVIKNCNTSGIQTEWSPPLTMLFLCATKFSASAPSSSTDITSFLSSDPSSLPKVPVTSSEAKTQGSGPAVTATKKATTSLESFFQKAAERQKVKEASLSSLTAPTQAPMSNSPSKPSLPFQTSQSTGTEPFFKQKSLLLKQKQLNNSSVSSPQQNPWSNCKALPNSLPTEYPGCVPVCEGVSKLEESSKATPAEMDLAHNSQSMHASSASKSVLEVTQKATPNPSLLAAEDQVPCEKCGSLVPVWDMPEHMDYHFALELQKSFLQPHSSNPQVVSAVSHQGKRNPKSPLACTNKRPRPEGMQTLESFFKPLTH
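Pol eta at 10 nM preincubated with compounds 15 min at room temperature; reaction started with fluorescent substrate (50 nM final) and read kinetically at 0 and 10 min.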
GALK inh confirm – Confirmation Assay for Inhibitors of Human Galactokinase (GALK). shares compounds with Pol eta inh-1. purified GALK, Kinase-Glo ATP depletion luminescence. Potency, µM (doses to about 115 µM), for the others: top-dose activity, negative = inhibition, hits mostly inhibitors. 150 tested, 70% active. AID 2015, 2009
GALK redox cs – Confirmatory Assay for Inhibitors of Human Galactokinase (GALK): Phenol-HRP redox assay counterscreen; shares compounds with Pol eta inh-1; Phenol red-HRP H2O2 redox cycling, absorbance 600 nm; Potency, µM (highest dose often 115 µM), for the others: top-dose activity change, negative = H2O2 signal, actives largely listed as inhibitors; 150 tested, 40% active
HEK293 viability – Secondary Assay for Inhibitors of Human Galactokinase (GALK): HEK-293 Cell Viability Assay | shares compounds with Pol eta inh-1 | HEK-293 viability, ATP luminescence (CellTiter-Glo), 24/48 h | Potency, µM (highest dose often 46.1 µM), inactives show top-dose activity change, negative = cytotoxicity, hits mostly inhibitors | 170 tested, 10% active; note: potency is the fitted concentration of half-maximal effect; % is set by controls: 0 for no effect and ±100 for the full control effect
Pol kappa inh-2 – qHTS for Inhibitors of Polymerase Kappa: Confirmatory Assay for Cherry-picked Compounds. Potency, µM, usual class: inhibitors. purified Pol-kappa, fluorescent strand-displacement substrate. shares compounds with Pol eta inh-1. 920 tested, 76% active; note: potency is the fitted concentration of half-maximal effect
Pol eta inh-2 – qHTS for Inhibitors of Polymerase Eta: Confirmatory Assay for Cherry-picked Compounds. Pol eta primer extension, TAMRA/BHQ fluorescence, 10 min. 2,600 tested, 64% active. shares compounds with Pol eta inh-1. AID 720502, 2013. Potency, µM, hits mostly inhibitors; note: potency is the fitted concentration of half-maximal effect
* hit, by the source's call; u = inconclusive; x = no result shown; [ ] = dose if it differs, or a comment. Shown are actives, neighbours in structure and some others; about 2.3% of the full set was active somewhere. Calls come from the whole dose curve; as a rule, active = well fitted curve in the direction sought with a large enough effect; inconclusive = small, poorly fitted or top-dose-only effect, or another doubt; inactive = no such curve, though single readings can be large; an effect the other way counts as inactive or inconclusive.

SMILES	Pol kappa inh-1	Pol iota inh	POLB inh	WRN helicase inh	Pol eta inh-1	Pol eta inh-2	others
COCCN(C(=O)c1cc2c(s1)CCCCC2)c1c(N)n(Cc2ccccc2)c(=O)[nH]c1=O	-5%	34%	x	-9%	-23%	x
Cn1nc(C(=O)Nc2ccc(S(=O)(=O)Nc3ncccn3)cc2)ccc1=O	u	u	-23%	-31%	28µM*	67*
O=C(O)CC(NCc1ccco1)C(=O)OCCc1ccccc1 (centres undefined)	-13%	-4%	3%	-8%	-6%	x
COc1ccc(CN(Cc2ccccc2)C(=O)c2cccc(C#N)c2)cc1COc1ccc(NC(C)=O)cc1	7%	-1%	x	x	x	x
Cc1ccc(C(=O)OCC(=O)c2ccc(CC(=O)N3CCOCC3)s2)cc1C	79µM*	22µM*	x	3%[11.6 µM]	13µM*	u
Cc1ccccc1C(=O)NNC(=O)c1ccc2nc[nH]c2c1	-16%	u	x	-14%	u	x
COC(=O)C#CC(=O)OC	15%[60.1 µM]	x	x	x	x	x
Cc1ccc(CNC(=O)Cn2ccn(-c3cc(C)cc(C)c3)c(=O)c2=O)cc1	-14%	43%	-21%	x	-7%	x
N=C1/C(=C/c2cccn2-c2ccc([N+](=O)[O-])cc2)C(=O)N=C2SC=CN12	-17%	u	u	-12%[11.6 µM]	u	x
CCCC(=O)NCCc1c(I)[nH]c2ccc(OC)cc12	-4%[19.4 µM]	x	x	x	x	x
CN(C)c1cccc(C(=O)OCC(=O)Nc2nccs2)c1	-15%	u	23%	-28%[57.1 µM]	u	u
Cc1noc(NS(=O)(=O)c2ccc(NC(=O)c3ccc(Br)cc3)cc2)c1C	u	-7%	0%	x	x	x	Pol kappa inh-2=8.4*
CS(=O)(=O)c1ccc(C(=O)Nc2nc(-c3ccco3)c(-c3ccco3)s2)cc1	3.2µM*	1.6µM*	x	45µM*	5µM*	43*
CCOC(=O)c1ccc(NC2=CC(=O)C(=O)c3ccccc32)cc1	-6%	u	3%	-26%[57.1 µM]	35µM*	u
CCC1Oc2ccccc2N(CC(=O)NCc2ccccc2)C1=O (centres undefined)	-4%[60.1 µM]	14%	1%	x	-5%	x
COC(=O)/C=C/c1cc(O)ccc1O	-3%[19.4 µM]	x	x	x	x	x
CCOc1ccc(NC(=O)CSc2nnc3c(n2)[nH]c2ccc(S(=O)(=O)N4CCCCC4)cc23)cc1	-37%	-15%	x	x	x	x
COc1ccc(-c2c[n+](CC(=O)c3ccccc3)c3n2CCCCC3)cc1	-15%	-4%	21%	3%	-15%	x
C/C(=N\Nc1ccc(Cl)c(C(=O)O)c1)c1cccs1	u	u	14µM*	-14%[11.6 µM]	18µM*	30*
COc1cc(/C=C/C(=O)O)cc(S(=O)(=O)NNC(=O)c2cc(C)oc2C)c1OC	u	22µM*	x	-28%	18µM*	u
COc1cc(=O)n2c(-c3ccccc3)csc2n1	-5%	3%	-9%	-6%	-13%	x
O=C(COc1cc2oc(=O)cc(-c3ccccc3)c2cc1Cl)NC(Cc1c[nH]c2ccc(O)cc12)C(=O)O (centres undefined)	-5%	u	u	-8%	50µM*	u
CN(C)c1ccc(-c2nccc(NCCN3CCOCC3)n2)cc1	0%[60.1 µM]	x	x	x	x	x
CCOc1ccc(Nc2c(S(=O)(=O)c3ccc(C)cc3)cnc3cc(OC)c(OC)cc23)cc1	-7%	-3%	-4%	x	-14%	x
Cc1occc1C(=O)N/N=C/C=C/c1ccc(N(C)C)cc1	5%	20%	0%	0%	-14%	x
SMILES	Pol kappa inh-1	Pol iota inh	POLB inh	WRN helicase inh	Pol eta inh-1	Pol eta inh-2	others
CCC(=O)CC	-5%[60.1 µM]	x	x	x	x	x
CCc1cccc(-n2c(=O)c3cccnc3n2CC(=O)NCc2ccc(C)cc2)c1	-8%	8%	13%	x	10%	x
Cc1cc(C)nc(SCC(=O)NNS(=O)(=O)c2ccc(C#N)cc2)n1	u	18µM*	x	u	13µM*	76*	Pol kappa inh-2=u
C[C@@H]1C[C@@H]2OC(=O)[C@]3(C)[C@H]2[C@@H](OC3(C)O)[C@]2(C)C(=O)C=C[C@H]12 (some centres undefined)	-6%	u	u	-4%	-7%	x
COc1ccccc1N1C(=N)S/C(=C\c2ccc(-c3ccccc3C(=O)O)o2)C1=O	50µM*	20µM*	79µM*	28µM*	14µM*	30*	Pol kappa inh-2=19*
O=C(NNc1cc(N2CCOCC2)nc(N2CCOCC2)n1)c1ccc([N+](=O)[O-])cc1	-4%	6.3µM*	15%	0%[11.6 µM]	89µM*	x	GALK inh confirm=24µM*;GALK redox cs=4.2µM*;HEK293 viability=-12%
Cc1ccc(N2NC(=O)/C(=C/c3ccc(-c4ccc(Cl)c(C(=O)O)c4)o3)C2=O)cc1	u	u	32µM*	u	22µM*	60*
CC(C(=O)N(C)C1CCS(=O)(=O)C1)N1C(=O)/C(=C/c2ccco2)SC1=S (centres undefined)	u	32µM*	u	-26%	22µM*	76*
Cc1nnc(N2CCN(C(=O)Nc3cc(F)ccc3F)CC2)c2nn(-c3ccc(Cl)cc3)c(C)c12	-19%	5%	u	x	x	x

Bioassay records deposited in PubChem BioAssay by National Center for Advancing Translational Sciences (NCATS).
